# Screening results as filed in PubChem BioAssay.
# The list is not random: actives were taken first. Their share in the collection is about 1.1%.
# OTUD3 block = blocks human OTUD3 ubiquitin-rhodamine cleavage. purified OTUD3, Ub-rhodamine fluorescence, 2 h. inhibition, % at 25 µM. actives 0.7% (n = 47,000). AID 1645858
# Target sequence (Q5T2D3 whole entry, looked up): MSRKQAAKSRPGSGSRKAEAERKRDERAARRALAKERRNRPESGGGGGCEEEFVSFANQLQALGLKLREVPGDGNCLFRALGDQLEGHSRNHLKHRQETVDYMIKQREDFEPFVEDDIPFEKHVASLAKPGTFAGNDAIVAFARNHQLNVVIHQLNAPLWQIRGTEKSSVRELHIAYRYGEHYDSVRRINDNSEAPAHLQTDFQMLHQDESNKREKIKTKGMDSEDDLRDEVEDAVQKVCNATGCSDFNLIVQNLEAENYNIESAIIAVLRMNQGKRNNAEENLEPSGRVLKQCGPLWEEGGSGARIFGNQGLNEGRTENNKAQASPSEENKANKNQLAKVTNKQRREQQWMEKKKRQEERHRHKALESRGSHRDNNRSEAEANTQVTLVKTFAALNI
# UCHL1 block = blocks human UCHL1 ubiquitin-rhodamine cleavage; P09936; purified UCHL1, Ub-rhodamine cleavage fluorescence; inhibition, % at 20 µM; actives 0.2% (n = 47,000); AID 1645859
# USP7 inh = blocks human USP7 ubiquitin-rhodamine cleavage; Q93009; AID 1645854; purified USP7, Ub-rhodamine cleavage fluorescence; actives 0.3% (n = 47,000); inhibition, % at 20 µM
# Numbers without * were called inactive. Cut-off read from the data, not from the text of the source: active = inhibition above about 30%; inactive = the rest.
SMILES,OTUD3 block,UCHL1 block,USP7 inh
C1CC[C@@H](C23CC(C[C@H]4CCCN[C@@H]42)[C@H]2CCCCN2C3)NC1 (stereo partly drawn),6,-1,-1
CC1Oc2cc3c(-c4c(O)cc(O)c5c(O)c6c(cc45)OC(C)C(C)C6=O)c(O)cc(O)c3c(O)c2C(=O)C1C (stereo not drawn),84*,88*,85*
Cc1cc(CN2C[C@H](OCC3CCOCC3)[C@H]3OCCC[C@H]32)no1,14,2,3
COC1=C(C2=C(OC)C(=O)c3cc4c(c(O)c3C2=O)C(=O)OC(C)C4)C(=O)c2c(cc3c(c2O)C(=O)OC(C)C3)C1=O (stereo not drawn),64*,40*,-67
CCN1CCC2(COCc3c(C)nc(-c4ccccc4)nc32)C1 (stereo not drawn),5,0,1
Cc1c(CC(=O)N2CCN(C)CC2)c(=O)oc2cc(O)c(Cl)cc12,-18,-7,-8
CC(C)CN1C[C@@H]2c3nc(N4CCCC4)ncc3CS(=O)(=O)[C@@H]2C1,-33,-12,-17
COc1c2c(c(O)c3c1C(=O)c1c(cc(O)c(C)c1O)C3=O)-c1c(cc3c(c1O)C(=O)OC3O)CC2 (stereo not drawn),89*,69*,55*
CN(C)[C@H]1C(=O)C(C(N)=O)=C(O)C2(O)C(=O)C3=C(O)c4c(O)cccc4C(C)(O)C3C(O)C12 (stereo partly drawn),-136,43*,5
O=C(Oc1ccccc1)N1CCC2(CCNCC2)C1,-3,-2,-4
C=C/C(=C/C(=O)C[C@H](C)C[C@@H](C)CC[C@H](O)[C@H](C)C(=O)CC(O)[C@H](C)[C@@H](C)OC(=O)C[C@@H](O)C1=C(C)C(=O)OC1=O)CC (stereo partly drawn),89*,92*,77*
O=C(COC(=O)C(O)(c1ccccc1)c1ccccc1)c1ccc2c(c1)OCCO2,8,3,2
COc1cc(O)cc2c1C(=O)O[C@@H](C)CCCC(=O)CCCCC2,14,3,2
C[C@H]1O[C@@H]2C3=C(C(=O)[C@H]4O[C@H]4[C@@H]3O)[C@@H]1[C@@H]1[C@@H](C)OC=C3[C@@H](O)[C@@H]4O[C@@H]4C(=O)[C@]312,-13,-2,-6
Cc1ccc(C(CNC(=O)c2oc3ccc(F)cc3c2C)N2CCCC2)o1 (stereo not drawn),-24,-3,-12
